Source: PubChem (Sanford-Burnham Center for Chemical Genomics)
In the library only some 4% were active in any assay of this set; here they are far more common.
TWEAK Fn14 block: TWEAK-Fn14 signaling inhibition | inhibition, % at 10 µM | AID 1159606 | hit rate 2% among 360,000 | TWEAK-stimulated Fn14 reporter cells, luciferase luminescence, 8 h; in the data active = inhibition above about 50%
CF NFkB inh: cystic fibrosis NF-kB activation inhibition | KKLEB NF-kB-GFP reporter, PAF-induced, GFP fluorescence overnight | inhibition, % at 5 µM | hit rate 0.86% among 360,000;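 active = at least 50% inhibition at 5 µM, scaled per plate between neutral and stimulator controls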;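 also: PAF is a Pseudomonas aeruginosa culture filtrate used as stimulus; plate controls were PAF-stimulated DMSO wells for no effect and unstimulated DMSO wells for full effect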
KKLEB tox: CF airway cell cytotoxicity counter-screen | hit rate 0.36% among 360,000 | AID 602141 | activity change (cytotoxicity), % at 5 µM | KKLEB CF airway cells viability, ATPlite luminescence, overnight; active compounds read low; cells stimulated with P. aeruginosa culture filtrate;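 active = corrected activity change at or below -50% at 5 µM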
Peg3 promoter: Peg3 promoter activity inhibition | HeLa PEG-Prom luciferase reporter, luminescence, overnight | inhibition, % at 20 µM | hit rate 1.7% among 360,000 | AID 588405;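 active = inhibition of at least 50% at 20 µM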
HIF-2a inh: HIF-2a inhibition. 786-0 RCC cells HIF-2a reporter, luciferase luminescence, overnight. inhibition, % at 18.8 µM. hit rate 0.72% among 360,000;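 active = inhibition of the luminescence signal of 40% or more relative to plate controls, in a single-dose primary screen at 18.75 µM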
TROY signal inh: blocks TROY-dependent signaling in reporter cells | inhibition, % at 10 µM | AID 1347056 | Q293 LMP1-TROYcd NF-kB luciferase reporter, 4 h | hit rate 0.98% among 360,000;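 active = compounds whose plate-normalised and pattern-corrected inhibition of the luciferase reporter signal at the single screening dose is 50% or more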
Mdm2-MdmX confirm: Mdm2/MdmX (human) interaction inhibition, confirmed. shares compounds with HIF-2a inh. inhibition, % at 8 µM. AID 504601. SaOS-2 split-luciferase Mdm2/MdmX complementation, luminescence. hit rate 99% among 740;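 active = mean inhibition of the luminescence signal across two replicates at or above 26 percent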
Target sequence (O15151 whole entry, looked up): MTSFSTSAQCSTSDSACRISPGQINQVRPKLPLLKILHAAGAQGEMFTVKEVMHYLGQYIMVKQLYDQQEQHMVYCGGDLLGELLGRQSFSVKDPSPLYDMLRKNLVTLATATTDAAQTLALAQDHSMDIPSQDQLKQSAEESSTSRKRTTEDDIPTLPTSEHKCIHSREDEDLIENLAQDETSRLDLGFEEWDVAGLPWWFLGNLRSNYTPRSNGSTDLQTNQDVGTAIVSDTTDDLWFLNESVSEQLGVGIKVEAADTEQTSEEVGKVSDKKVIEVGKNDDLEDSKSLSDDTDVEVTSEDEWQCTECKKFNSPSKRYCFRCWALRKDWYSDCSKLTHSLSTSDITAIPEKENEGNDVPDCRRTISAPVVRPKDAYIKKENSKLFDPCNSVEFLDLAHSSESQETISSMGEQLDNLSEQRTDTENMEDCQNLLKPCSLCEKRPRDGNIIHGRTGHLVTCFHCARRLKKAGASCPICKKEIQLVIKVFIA
Target sequence (Q00987 whole entry, looked up): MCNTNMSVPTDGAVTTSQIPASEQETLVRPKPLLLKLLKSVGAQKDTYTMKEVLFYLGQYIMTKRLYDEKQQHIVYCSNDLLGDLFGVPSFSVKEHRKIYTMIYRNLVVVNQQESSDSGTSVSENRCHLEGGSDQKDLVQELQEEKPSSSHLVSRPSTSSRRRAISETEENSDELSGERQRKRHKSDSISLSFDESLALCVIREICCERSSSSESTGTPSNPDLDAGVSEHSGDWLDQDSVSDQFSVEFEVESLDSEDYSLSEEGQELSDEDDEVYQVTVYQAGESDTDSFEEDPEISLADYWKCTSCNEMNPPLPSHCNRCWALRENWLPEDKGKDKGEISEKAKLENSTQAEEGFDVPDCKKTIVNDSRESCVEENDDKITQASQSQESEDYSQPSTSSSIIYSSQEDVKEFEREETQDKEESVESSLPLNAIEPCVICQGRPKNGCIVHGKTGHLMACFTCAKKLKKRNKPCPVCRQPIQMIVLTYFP
HIF-2a inh conf: confirmation of HIF-2a inhibitors; inhibition, % at 18.8 µM; hit rate 56% among 1,800; shares compounds with HIF-2a inh; AID 651580; 786-0 RCC cells, HIF-2a luciferase reporter luminescence, overnight;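 active = mean inhibition across four replicates of at least 40 percent at the single tested concentration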
HIF-1a counter: HIF-1a inhibition counter-screen for HIF-2a hits. shares compounds with HIF-2a inh. hit rate 72% among 1,800. MiaPaCa-2 HIF-1a luciferase reporter, desferoxamine, overnight. inhibition, % at 18.8 µM. AID 651589;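 active = mean inhibition of the reporter signal across four replicates at the single tested dose of 50% or more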
Active calls of the source: *; / = no result shown.

SMILES | TWEAK Fn14 block | CF NFkB inh | KKLEB tox | Peg3 promoter | HIF-2a inh | TROY signal inh | HIF-2a inh conf | HIF-1a counter | others
CCN(CC)Cc1c(O)ccc2occ(C(=O)c3ccc(OC)cc3)c12 | -17 | -5 | 4 | 4 | 29 | -4 | / | /
O=C(O)C1(Cc2nc3ccccc3[nH]2)CCCC1 | -6 | -16 | -2 | 5 | 9 | -17 | / | /
Cc1ccc(-c2cc(C(=O)NCCCN3CCOCC3)no2)cc1 | 75* | 12 | -20 | 0 | 84* | 22 | 82* | 71*
Cc1csc(=O)n1CC(=O)Nc1ccc(Cl)cc1F | -3 | -26 | -12 | 3 | 15 | -13 | / | /
FC(F)(F)c1nnc2c(Sc3ccccn3)nc3ccccc3n12 | 20 | 47 | -10 | 24 | -45 | -26 | / | /
COc1ccc(N2CCN(C(=O)CN3C(=O)NC(C)(C4CC4)C3=O)CC2)cc1 (stereo not given) | -2 | -16 | 19 | -7 | 8 | 8 | / | /
O=[N+]([O-])c1cc(Cl)ccc1N1CCCC1 | 0 | 14 | 1 | -2 | 13 | 16 | / | /
CC(C)(C)C(=O)NC(=S)NNC(=O)c1sc2ccccc2c1Cl | 100* | 71* | -66* | 78* | 78* | 86* | 35 | 100*
Cn1cc([N+](=O)[O-])c(C(=O)Nc2nc(-c3ccc(Cl)cc3)cs2)n1 | 12 | 89* | -95* | 106* | 94* | 7 | 86* | 105*
NNC(=O)c1cccc(COc2ccc3c(c2)CCC3)c1 | -15 | 1 | 2 | -42 | 68* | -79 | 53* | -115
COc1c(C)cc(C(O)c2ncc(-c3ccc(C(F)(F)F)cc3)[nH]2)cc1C (stereo not given) | 5 | -4 | -3 | 32 | 14 | 18 | / | /
CCOc1ccc(NC(=S)N2CCN(S(=O)(=O)c3ccc(OC)cc3)CC2)cc1 | 4 | 9 | 2 | 5 | 3 | -4 | / | /
CCOC(=O)c1sc(N(Cc2ccccc2)C(=O)COC(=O)c2ccccc2O)nc1C | -25 | 1 | -6 | -48 | -56 | -30 | / | /
COC(=O)[C@]12CCCCC=C1N(Cc1ccc3c(c1)OCO3)C(=O)[C@H](CC(=O)NCC13CC4CC(CC(C4)C1)C3)C2 | / | / | / | / | 3 | / | / | /
C=CCOc1ccc(-c2nc3c(c(=O)[nH]c(=O)n3CCCC)n2C)cc1Br | -23 | 20 | -21 | 10 | 7 | -6 | / | /
C=CCc1cccc2cc(C(=O)Nc3ccc(F)cc3)c(=O)oc12 | -19 | -19 | 3 | -125 | -137 | -47 | / | /
CC(=NNC(=S)Nc1ccc(C)cc1)c1ccccn1 | -43 | -18 | 14 | 74* | 61* | -34 | -28 | 2
Cn1cc([N+](=O)[O-])c(C(=O)Nc2ccn(C34CC5CC(CC(C5)C3)C4)n2)n1 | -14 | 28 | -2 | 7 | 49* | -27 | 60* | 57*
CN(C(=O)CSc1cc(C(=O)c2nccn2C)c2ccccc2n1)c1ccccc1 | -2 | 23 | -6 | 50 | 50* | -67 | 29 | 52*
COc1ccc(NC(=O)/C(C#N)=C/c2ccc(Sc3nncn3C)c([N+](=O)[O-])c2)cc1 | 13 | 12 | 0 | 26 | 43* | 6 | 24 | 21
Cc1ccc(Oc2ccc(OCC(=O)Nc3ccncc3)cc2)cc1 | 39 | -4 | -6 | 9 | 55* | 28 | 77* | 50*
CC(=O)/C=C\c1cn(-c2ncc(C(F)(F)F)cc2Cl)c2ccccc12 | 31 | 0 | -5 | 44 | 61* | -11 | 11 | 30
Cn1ccnc1Sc1ccccc1[N+](=O)[O-] | 9 | 15 | -6 | 11 | 12 | 24 | / | /
O=C1CC(c2ccccc2)CC2=C1C1(CCCC1)N=C(Nc1nc3ccccc3o1)N2 (stereo not given) | -6 | 11 | 1 | -3 | 28 | 5 | / | /
COc1cc(OC)c2ccc(=O)oc2c1C(CCN1CCCC(C)C1)c1ccc(N(C)C)cc1 (stereo not given) | -6 | 14 | 0 | -12 | -6 | -7 | / | /
SMILES | TWEAK Fn14 block | CF NFkB inh | KKLEB tox | Peg3 promoter | HIF-2a inh | TROY signal inh | HIF-2a inh conf | HIF-1a counter | others
Cc1ccc(-n2nc3ccc(N)cc3n2)c(C)c1 | 87* | -37 | 5 | -174 | 56* | -9 | 76* | 17
Cn1nnnc1Sc1ncnc2scc(-c3cccc4c3sc3ccccc34)c12 | 25 | 24 | -44 | 98* | 62* | -9 | 28 | 102*
COc1ccc(S(=O)(=O)N2CCCC2C(=O)Nc2ccc(C)cc2)cc1 (stereo not given) | -12 | -15 | 6 | -4 | 0 | 8 | / | /
O=C(N1CCCCC1)N1CCN(C(c2ccccc2)c2ccccc2)CC1 | 27 | 7 | 12 | 19 | 17 | -14 | / | /
COc1ccc(-c2oc3ccccc3c2C#Cc2cncn2C)cc1 | 8 | 13 | -23 | 6 | -82 | -44 | / | /
COCCN1C(=O)CCC1(C)C(=O)NC1CCCC1 (stereo not given) | 8 | -11 | -9 | -5 | -2 | 21 | / | /
Clc1ccc2c(N/N=C/c3ccccc3Br)ccnc2c1 | -106 | -50 | -43 | 84* | -27 | -15 | / | / | Mdm2-MdmX confirm=103*
CSc1ccccc1OCc1cc(C(=O)N2CCN3CCCC3C2)no1 (stereo not given) | -18 | -18 | 19 | -43 | -69 | -36 | / | /
COc1ccc(-c2cc(=O)c3ccc(O)cc3o2)cc1 | 0 | -12 | 20 | -195 | -227 | -70 | / | /
CCN1C/C(=C/c2ccc(OC)c(O)c2)C(=O)/C(=C/c2ccc(OC)c(O)c2)C1 | 23 | -31 | -24 | -7 | 5 | 3 | / | / | Mdm2-MdmX confirm=53*
COc1ccccc1C=CC(=O)C=Cc1ccccc1OC | 80* | -179 | -4 | 99* | 70* | -36 | 55* | 100*
N#CC1=C(N)Oc2n[nH]c(-c3cccs3)c2C1C1CCCCC1 (stereo not given) | -7 | 18 | -4 | 20 | 40* | 8 | 22 | 4
COc1cc2c(cc1OC(C)=O)CCCCC2=O | -33 | -17 | 11 | 3 | -2 | -9 | / | /
COc1cc(/C=C/C(=O)c2ccc3c(c2)OCCO3)cc(Br)c1OCC(=O)N(C)C | 83* | 4 | 0 | 107* | 93* | 33 | 91* | 102* | Mdm2-MdmX confirm=101*
S=C1SCN(Cc2cccnc2)CN1Cc1cccnc1 | -1 | 17 | 0 | 67* | 7 | -11 | / | / | Mdm2-MdmX confirm=98*
